Test results from PubChem BioAssay AID1259416 (Broad Institute, 2018).
The whole screen tested about 69,000 compounds, of which about 2,600 (3.8%) were called active. Only a selection was taken, and actives are over-represented in it overall. Values without a mark were called inactive. Rule as the data show it: active = activity change below about -70% (passing the limit was not always enough); inconclusive = no clear call, values can overlap the other calls.

Assay: T. gondii growth inhibition with IFN-gamma, primary screen, cell-based (AID 1259416);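 also: host cells are HeLa cells infected with Toxoplasma gondii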
Conditions: Toxoplasma gondii growth in IFN-gamma-treated host cells; stronger effect = lower value; concentration not given here

| SMILES | activity change, negative = inhibition |
| --- | --- |
| COc1cccc(CNC(=O)Nc2ccc(-c3nc(-c4cc(C)ccc4C)co3)cc2)c1 | -13% |
| Cc1sccc1C(=O)N1CCC2(CC1)CC(NS(C)(=O)=O)C2 | 6.5% |
| C[C@H](CO)N1C[C@H](C)[C@H](CN(C)Cc2ccncc2)Oc2ccc(NS(=O)(=O)c3ccc(F)cc3)cc2CC1=O | 33.3% |
| C[C@H]1CN([C@@H](C)CO)C(=O)CCCn2cc(nn2)CO[C@@H]1CN(C)S(=O)(=O)c1ccc(-n2cccn2)cc1 | -30.5% |
| CC(=O)NCCc1csc(C2CCN(C(=O)NCc3ccc(F)cc3)CC2)n1 | -3.56% |
| CC(C)(C)c1nc(-c2cccc(NS(=O)(=O)c3c(F)cccc3F)c2F)c(-c2ccnc(N)n2)s1 | -83.7% (active) |
| COCCN1CC[C@@H]2C[C@@H](C(=O)N3CCCCO3)O[C@@H]2C1 | -6.09% |
| C=CC(=O)Nc1ccc2c(c1)CCC(=O)N2CC | -3.01% |
| COc1ccccc1-c1nc(Cc2noc(-c3cccnc3)n2)c(C)o1 | -62.2% |
| CC(C)NS(=O)(=O)c1ccc(OCC(=O)N2CCCCCC2)cc1 | 1.18% |
| C[C@@H]1CCCCO[C@@H](CN(C)S(=O)(=O)c2ccccc2)[C@H](C)CN([C@H](C)CO)C(=O)c2cc(NC(=O)Nc3ccc4c(c3)OCO4)ccc2O1 | -79.4% (active) |
| CC(=O)N1CCC(C(=O)NCc2ccccc2)(N(C(=O)c2ccc(C)cc2)c2ccc(F)c(F)c2)CC1 | -32.1% |
| Cc1noc(C)c1S(=O)(=O)Nc1ccc2c(c1)C(=O)N([C@@H](C)CO)C[C@H](C)[C@@H](CN(C)C(=O)Nc1cccc3ccccc13)OCCCC[C@H](C)O2 | 141% |
| Cc1ccc(Nc2nc(-c3nnc(-c4cccc(C)c4)o3)nc3ccccc23)cc1 | 96.2% |
| O=S(=O)(c1ccc(Cl)c(Cl)c1)N1CCc2c([nH]c3ccccc23)C1C(F)(F)F (configuration not stated) | -82.6% (active) |
| COc1cccc(C2=NN(C(=O)C(C)C)C(O)(C(F)(F)F)C2)c1 (configuration not stated) | -0.0765% |
| N#Cc1ccccc1SCc1ccccc1 | 27% |
| O=C(Sc1cccs1)c1csc(C2COc3ccccc3O2)n1 (configuration not stated) | -96.7% (active) |
| CC(=O)c1cnc2ccc(-c3cc(Cl)c(O)c(Cl)c3)nc2c1NC1CCC(CN(C)C)CC1 (configuration not stated) | -75.6% (active) |
| COc1cccc(NC2COC3(CCN(S(=O)(=O)c4cccc(F)c4)CC3)C2)c1 (configuration not stated) | -1.19% |
| CC(C)N1CCN(C(=O)c2csc(-c3ccc(N4CCCC4)nc3)n2)CC1 | -27.3% |
| Cc1cnn(Cc2nc(-c3ccc(NC(=O)c4cc(F)ccc4F)cc3)oc2C)c1 | -88.5% (active) |
| C=CCOCC12CCCOC1CCN(S(=O)(=O)c1cccnc1)C2 (configuration not stated) | 40.1% |
| Cc1cc(C)cc(NC(=O)N2CCC3(CC2)Nc2ccccc2-n2cccc23)c1 | 295% |
| CC(C)c1noc(C2CCCN(C(=O)c3cccc4ccnn34)C2)n1 (configuration not stated) | 88% |
| COc1ccc(OC)c(C(=O)c2ccc(Cl)cc2)c1 | 36.6% |

| SMILES | activity change, negative = inhibition |
| --- | --- |
| CCSc1nc(CC(=O)NCc2nnc3n2CCC3)cs1 | -48.7% |
| O=C(Cn1ncc2c(N3CCCC3)ncnc21)NCc1ccccc1 | 10.5% |
| COc1ccccc1OCc1cc(C(=O)NCCF)n[nH]1 | 35.8% |
| O=S(=O)(c1ccccc1)N1[C@H](CO)[C@@H]2c3ccccc3NC[C@@H]21 | -13.4% |
| CN(C)c1nc2c(c(=O)[nH]1)CCN(C(=O)C1(c3ccc(Cl)cc3)CCC1)C2 | -11.9% |
| Clc1cccnc1-c1cccc2[nH]ccc12 | 9.34% |
| C[C@@H]1CN([C@H](C)CO)C(=O)c2cccc(NC(=O)NC3CCCCC3)c2O[C@H]1CN(C)Cc1ccc(C(F)(F)F)cc1 | -74.3% (active) |
| Cc1cccc(OC2CCN(C(=O)c3ccc(OCc4nonc4C)cc3)CC2)c1 | -46.1% |
| O=C(O)C1CSC(C2CC=CCC2)N1 (configuration not stated) | 3.83% |
| O=C1CCCN1CC1CN(c2ncc(F)cn2)Cc2nccn2C1 (configuration not stated) | 4.1% |
| C[C@@H]1CCCCO[C@H](CN(C)C(=O)CCCN(C)C)[C@H](C)CN([C@@H](C)CO)C(=O)c2cc(NS(=O)(=O)c3ccc(Cl)cc3)ccc2O1 | -84.8% (active) |
| c1cncc(-c2nc3c(c(NCCC4CCOC4)n2)CCNC3)c1 (configuration not stated) | -9.13% |
| COCCN1CCO[C@@H]2CN(Cc3ccccc3F)C[C@@H]2C1 | -4.47% |
| CNC[C@@H]1OCCCC[C@H](C)Oc2ccc(NS(=O)(=O)c3ccc(F)cc3)cc2C(=O)N([C@@H](C)CO)C[C@@H]1C | 41.1% |
| O=C(Cc1ccccc1)NCCc1nc(N2CCOCC2)ncc1C(=O)N1CCCC1 | 8.84% |
| Cc1cc(-c2cccc(O)c2)nc(-c2ccccc2O)n1 | -20% |
| Cc1ccc(-c2nc(Cn3nnc(C(=O)NCc4ccccn4)c3C)c(C)o2)cc1 | -57.8% |
| Cc1ncc(C(=O)NCCCn2ccc3ccccc32)c(C)n1 | 2.92% |
| CCCN(CCC)C(=O)NCCCCCCNC(=O)N(CCC)CCC | -0.334% |
| O=C(c1cc(COc2c(F)cccc2F)on1)N1CCCC1c1ccco1 (configuration not stated) | 1.77% |
| O=C(CCn1cnnn1)NCc1cnn2ccccc12 | 1.34% |
| COc1ccccc1CNC(=O)c1c(O)c2cccnc2n(-c2ccccc2)c1=O | -37.8% |
| Cc1cc(C)nc(N2CCN(c3c4c(nc5c(-c6ccccc6)c(C)nn35)CCC4)CC2)n1 | -75.6% (active) |
| Cc1cc(C)c(C#N)c(Sc2ccc(Cl)cc2)n1 | -73.5% (active) |
| CCCC(=O)Nc1ccc2c(c1)OC[C@@H](C)N(CC1CCOCC1)C[C@H](C)[C@H](OC)CN(C)C2=O | -83.2% (active) |
| COc1cc(CCC(C)NC(=O)c2ccc(C)cc2)ccc1OC(=O)c1ccc(C)cc1 (configuration not stated) | -12.5% |
